This is an account of results in PubChem BioAssay (Tox21).

Each structure is given as a SMILES string. Where “and” joins values, the source holds several entries; their conditions need not be identical. Identical values can stand only once. Inconclusive results are not listed. The source holds several records for some structures; these can differ, active in one and inactive in another. Calls of active or inactive are those of the source. Unless noted, the call rests on the fitted dose curve.

The nature of test [1]: Nuclear factor erythroid 2-related factor 2/antioxidant responsive element (Nrf2/ARE) small molecule agonists: qHTS cell viability counter screen in human keratinocytes (AID 1919968; active means well fitted curve in the direction sought with a large enough effect in the repeat runs; an effect the other way counts as inactive or inconclusive; further: nearly all actives have a fitted effect of over 55% in size; further: potency means the concentration at half of the fitted maximal effect). The method in brief:
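Cells of the KeratinoSens line were plated at 1,500 per well and left for 5 h before compound transfer from DMSO stocks. After a 23 h incubation (37 C, 5% CO2), CellTiter-Fluor was added. Signal was taken as fluorescence intensity 1 h later.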
For orientation: qHTS replaces the single test concentration by a dilution series.

In test [2] the target is KiSS-1 receptor (Homo sapiens) (UniProt Q969F8). Put plainly: Human kisspeptin (KISS1R) small molecule agonists, calcium flux assay in KISS1R-HEK293 cells (AID 1920064; active means well fitted curve in the direction sought with a large enough effect in the repeat runs; an effect the other way counts as inactive or inconclusive). The method in brief: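 Cell line: HEK293, stable human KISS1R. Dye loading 1 h at 37 C after 18 h culture. Read: kinetic fluorescence, 480/540 nm, 3 min at 1 s intervals.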
For orientation: A change in cytosolic calcium serves as a functional read-out for many receptors and channels.

Test [3] can be described thus: G protein-coupled receptor (GPCR) small molecule agonists, calcium flux assay: HEK293 wild type cell line counter screen (AID 1920065). The method in brief:
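Tox21 10K compounds, 15 concentrations each in triplicate, pin-transferred in DMSO onto dye-loaded cells; kinetic read at 480/540 nm for 3 min, 1 s intervals.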

Test [4] is described as follows: p53 small molecule agonists, cell-based qHTS assay with human liver microsomes (AID 1963577). In a few lines: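 p53RE-bla cells, 4,000/well, compound added after 5 h, with human liver microsomes 0.5 mg/mL and NADPH 0.5 mg/mL final; 16 h at 37 C, then LiveBLAzer 2 h RT, fluorescence.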
Test [5] in a line: p53 small molecule agonists, cell-based qHTS assay with rat liver microsomes (AID 1963578). The method in brief: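 p53RE-bla cells, 4,000/well, pre-incubated 5 h, then given compounds plus rat liver microsomes (0.5 mg/mL final) and NADPH (0.5 mg/mL final). Incubation 16 h at 37 C; beta-lactamase reporter read by LiveBLAzer fluorescence after 2 h at room temperature.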
The nature of test [6]: p53 small molecule agonists, cell-based qHTS assay with human liver microsomes: qHTS cell viability counter screen (AID 1963579). Further: nearly all actives have a fitted effect of over 45% in size. In a few lines: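 p53RE-bla cells, 4,000/well, dosed 5 hours after plating, with human liver microsomes (0.5 mg/mL final) plus NADPH (0.5 mg/mL final), 16 hours at 37 C. Viability read as CellTiter-Glo luminescence after 30 min at room temperature.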

Test [7] can be described thus: p53 small molecule agonists, cell-based qHTS assay with rat liver microsomes: qHTS cell viability counter screen (AID 1963580). Further: nearly all actives have a fitted effect of over 45% in size. Further: potency means the concentration at half of the fitted maximal effect. The method in brief: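 Counter screen for cytotoxicity under metabolic activation: rat liver microsomes and NADPH, 0.5 mg/mL final each, added with compounds to p53RE-bla HCT-116 cells; 16 h at 37 C, then ATP luminescence read.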
Test [8] can be described thus: p53 small molecule agonists, cell-based qHTS assay: qHTS cell viability counter screen (AID 1963581). Further: nearly all actives have a fitted effect of over 45% in size. Further: potency means the concentration at half of the fitted maximal effect. In a few lines: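 ATP content measured by luminescence in HCT-116 p53RE-bla cells treated 16 h at 37 C, same wells as the reporter screen.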
A short description of test [9]: p53 small molecule agonists, cell-based qHTS assay (AID 1963582; active means well fitted activation curve with a large enough effect in the signal ratio in the repeat runs, not every such curve was filed as active; the % refers to the signal ratio). In a few lines: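 16 h compound exposure (37 C) of p53 response element–bla cells, preceded by 5 h recovery at 37 C/5% CO2; read-out via LiveBLAzer B/G FRET substrate, 2 h RT, fluorescence intensity.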
The nature of test [10]: cAMP Responsive Elements (CRE) small molecule agonists, cell-based qHTS assay (AID 1963590). In a few lines:
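HEK 293T cells stably bearing CRE-bla were plated at 2,000 cells per well and rested 18 h. Compounds, positive controls or DMSO were added for 3 h at 37 C. LiveBLAzer B/G substrate was then loaded for 2 h at room temperature.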

Test [11] is described as follows: cAMP Responsive Elements (CRE) small molecule antagonists, cell-based qHTS assay (AID 1963591; active means well fitted inhibition curve with a large enough effect in the signal ratio in the repeat runs, not every such curve was filed as active; the % refers to the signal ratio). The method in brief:
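First, CRE-bla HEK293T cells settled 18 h at 37 C. Next, compound and 0.25 uM final NKH477 were applied for 3 h. Last, LiveBLAzer B/G substrate was loaded for 2 h at room temperature.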

Test [12] deals with Beta-2 adrenergic receptor (Homo sapiens) (UniProt P07550). Put plainly: Adrenergic beta2 receptor (ADRB2) small molecule antagonists, cell-based qHTS assay (AID 1963592). Further: nearly all actives have a fitted effect of over 50% in size. Further: potency means the concentration at half of the fitted maximal effect. The method in brief:
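Assay format: CHO-ADRB2 cells, 18-20hr seeding at 37C/5% CO2, then compound plus 1nM isoproterenol agonist mix for 0.5hr RT. Homogeneous time-resolved fluorescence cAMP detection after 1hr, expressed as 665/615 nm ratio.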

Test [13] has the same target. Briefly: Adrenergic beta2 receptor (ADRB2) small molecule agonists, cell-based qHTS assay (AID 1963593).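 Further: CHO cells stably overexpressing human ADRB2.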 In a few lines:
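CHO cells stably over-expressing ADRB2 were plated overnight at 37C, then dosed with compounds plus a stimulation mix containing 100uM IBMX and 25uM Ro-20-1724 for 0.5hr at room temperature. cAMP was measured by HTRF competition, 1hr.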

The target in test [14] is D(2) dopamine receptor (Homo sapiens) (UniProt P14416). Put plainly: Dopamine D2 receptor (DRD2) small molecule agonists, cell-based qHTS assay (AID 1963594). Further: nearly all actives have a fitted effect of over 35% in size. The method in brief: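 HEK293 cells stably expressing DRD2 were cultured 24 h at 37 C, then given Ro20-1724 (0.1 mM final) and compounds for 10 min at room temperature. NKH477 (200nM) was then added for 30 min. cAMP was read by HTRF.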

The target is the same in test [15]. Put plainly: Dopamine D2 receptor (DRD2) small molecule antagonists, cell-based qHTS assay (AID 1963595; active means well fitted inhibition curve with a large enough effect in the signal ratio in the repeat runs, with a control signal flat; the % refers to the signal ratio). The method in brief: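 Stable D2 receptor HEK293 line, 24 h after seeding. Compound preincubated 10 min, then quinpirole (12 nM) with forskolin analogue NKH477 (200 nM), 30 min, room temperature. Detection by time-resolved FRET of cAMP.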
Test [16] concerns the target Gonadotropin-releasing hormone receptor (Homo sapiens) (UniProt P30968). Put plainly: Human gonadotropin-releasing hormone receptor (GnRHR) small molecule agonists, calcium flux assay in GnRHR-HEK293 cells (AID 1920063). Further: nearly all actives have a fitted effect of over 35% in size. The method in brief: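 Compounds dissolved in DMSO are pin-transferred onto dye-loaded GnRHR-HEK293 cells, which were seeded 18 h before at 37 C/5% CO2. Calcium signal is read as fluorescence intensity at 1 s intervals for 3 min.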

For test [17], the target named is 5-hydroxytryptamine receptor 2A (Homo sapiens) (UniProt P28223). Put plainly: 5-hydroxytryptamine receptor 2A (HTR2A) small molecule antagonists, cell-based qHTS assay (AID 1963586). Further: nearly all actives have a fitted effect of over 45% in size. The method in brief: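 CHO cells stably expressing human HTR2A were plated for 18 h at 37 C, then loaded with calcium dye for 1 h. Compounds were preincubated 5 min at room temperature before DOI (4 nM solution) was added. Kinetic fluorescence was read for 3 min.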

In test [18] the target is Muscarinic acetylcholine receptor M1 (Homo sapiens) (UniProt P11229). Put plainly: Cholinergic receptor muscarinic 1 (CHRM1) small molecule agonists, cell-based qHTS assay (AID 1963589). Further: nearly all actives have a fitted effect of over 35% in size. The method in brief: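 Homogeneous fluorescence calcium flux, agonist mode. Human M1-expressing CHO cells; compound dosed at 15 concentrations, three independent runs; signal sampled every 1 sec.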

For test [19], the target named is 5-hydroxytryptamine receptor 2A (Homo sapiens) (UniProt P28223). Briefly: 5-hydroxytryptamine receptor 2A (HTR2A) small molecule agonists, cell-based qHTS assay (AID 1963587). Further: nearly all actives have a fitted effect of over 30% in size. Further: potency means the concentration at half of the fitted maximal effect. The method in brief: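 HTR2A-CHO cells, plated 18 h at 37 C/5% CO2, dye-loaded 1 h at 37 C; compounds in DMSO added by pin tool (agonist mode). Intracellular calcium flux read as kinetic fluorescence on FDSS over 2 min at 1 s intervals.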

Test [20] has as its target Muscarinic acetylcholine receptor M1 (Homo sapiens) (UniProt P11229). Briefly: Cholinergic receptor muscarinic 1 (CHRM1) small molecule antagonists, cell-based qHTS assay (AID 1963588). Further: nearly all actives have a fitted effect of over 40% in size. The method in brief:
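Compounds were tested at 15 concentrations in three independent runs. Dye-loaded CHRM1-CHO cells were exposed 5 min at room temperature before stimulation by acetylcholine added at 50nM. Intracellular calcium was read kinetically on FDSS for 3 min.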

Sequence of 5-hydroxytryptamine receptor 2A (Homo sapiens) (P28223 whole entry, looked up): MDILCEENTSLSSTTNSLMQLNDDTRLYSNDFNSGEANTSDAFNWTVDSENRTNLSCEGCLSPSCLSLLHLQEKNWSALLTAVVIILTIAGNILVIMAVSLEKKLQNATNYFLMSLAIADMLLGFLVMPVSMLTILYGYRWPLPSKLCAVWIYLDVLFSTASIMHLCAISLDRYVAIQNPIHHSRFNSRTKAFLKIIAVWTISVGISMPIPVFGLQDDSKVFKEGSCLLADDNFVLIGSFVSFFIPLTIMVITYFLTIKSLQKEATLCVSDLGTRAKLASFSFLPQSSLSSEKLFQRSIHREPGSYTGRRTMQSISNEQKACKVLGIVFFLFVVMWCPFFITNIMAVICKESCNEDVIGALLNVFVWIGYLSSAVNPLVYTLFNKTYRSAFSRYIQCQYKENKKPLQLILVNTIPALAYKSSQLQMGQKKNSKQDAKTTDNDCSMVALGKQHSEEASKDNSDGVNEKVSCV
Sequence of Beta-2 adrenergic receptor (Homo sapiens) (P07550 whole entry, looked up): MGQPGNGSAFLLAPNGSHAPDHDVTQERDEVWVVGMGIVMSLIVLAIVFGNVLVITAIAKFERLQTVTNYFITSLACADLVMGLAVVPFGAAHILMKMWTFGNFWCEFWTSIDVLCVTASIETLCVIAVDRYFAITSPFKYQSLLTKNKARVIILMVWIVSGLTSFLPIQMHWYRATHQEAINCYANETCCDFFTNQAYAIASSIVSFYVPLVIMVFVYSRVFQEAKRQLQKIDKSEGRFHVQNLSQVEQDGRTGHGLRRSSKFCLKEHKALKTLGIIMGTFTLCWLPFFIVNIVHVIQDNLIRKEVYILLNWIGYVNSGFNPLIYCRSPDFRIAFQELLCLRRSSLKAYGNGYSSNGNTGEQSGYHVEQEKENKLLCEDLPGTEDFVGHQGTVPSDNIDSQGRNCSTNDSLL
Sequence of D(2) dopamine receptor (Homo sapiens) (P14416 whole entry, looked up): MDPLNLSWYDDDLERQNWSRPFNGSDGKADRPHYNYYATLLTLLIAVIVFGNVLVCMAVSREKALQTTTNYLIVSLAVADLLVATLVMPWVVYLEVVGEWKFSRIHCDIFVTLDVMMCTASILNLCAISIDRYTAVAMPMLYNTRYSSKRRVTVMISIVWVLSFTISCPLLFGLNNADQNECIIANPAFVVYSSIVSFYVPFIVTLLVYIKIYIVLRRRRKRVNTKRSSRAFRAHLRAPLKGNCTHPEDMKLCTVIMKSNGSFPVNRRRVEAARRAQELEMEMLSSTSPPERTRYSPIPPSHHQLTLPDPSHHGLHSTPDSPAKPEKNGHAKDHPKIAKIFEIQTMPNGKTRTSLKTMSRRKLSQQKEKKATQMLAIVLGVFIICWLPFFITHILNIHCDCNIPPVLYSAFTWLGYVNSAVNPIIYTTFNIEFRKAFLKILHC
Sequence of Gonadotropin-releasing hormone receptor (Homo sapiens) (P30968 whole entry, looked up): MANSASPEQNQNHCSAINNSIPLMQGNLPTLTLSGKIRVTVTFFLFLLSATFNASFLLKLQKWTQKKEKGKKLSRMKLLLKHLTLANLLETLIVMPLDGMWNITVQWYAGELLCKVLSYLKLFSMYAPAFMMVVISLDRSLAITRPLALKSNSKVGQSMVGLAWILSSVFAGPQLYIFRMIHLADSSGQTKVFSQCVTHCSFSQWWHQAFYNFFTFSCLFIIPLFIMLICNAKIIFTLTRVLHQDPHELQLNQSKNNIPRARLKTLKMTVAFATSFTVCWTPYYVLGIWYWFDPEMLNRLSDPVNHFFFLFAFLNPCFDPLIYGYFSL
Sequence of Muscarinic acetylcholine receptor M1 (Homo sapiens) (P11229 whole entry, looked up): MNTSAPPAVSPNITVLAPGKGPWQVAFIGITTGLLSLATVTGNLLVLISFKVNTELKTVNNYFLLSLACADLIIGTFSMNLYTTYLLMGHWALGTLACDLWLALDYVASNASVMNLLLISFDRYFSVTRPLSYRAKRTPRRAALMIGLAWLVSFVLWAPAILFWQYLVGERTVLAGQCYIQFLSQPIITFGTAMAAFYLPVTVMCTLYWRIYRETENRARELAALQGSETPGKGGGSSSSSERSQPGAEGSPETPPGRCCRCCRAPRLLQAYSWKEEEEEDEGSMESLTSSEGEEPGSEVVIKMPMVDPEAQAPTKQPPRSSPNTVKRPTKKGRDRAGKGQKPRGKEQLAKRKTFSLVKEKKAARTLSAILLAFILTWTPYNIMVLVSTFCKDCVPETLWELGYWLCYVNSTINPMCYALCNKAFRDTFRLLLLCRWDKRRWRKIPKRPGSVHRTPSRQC
Sequence of KiSS-1 receptor (Homo sapiens) (Q969F8 whole entry, looked up): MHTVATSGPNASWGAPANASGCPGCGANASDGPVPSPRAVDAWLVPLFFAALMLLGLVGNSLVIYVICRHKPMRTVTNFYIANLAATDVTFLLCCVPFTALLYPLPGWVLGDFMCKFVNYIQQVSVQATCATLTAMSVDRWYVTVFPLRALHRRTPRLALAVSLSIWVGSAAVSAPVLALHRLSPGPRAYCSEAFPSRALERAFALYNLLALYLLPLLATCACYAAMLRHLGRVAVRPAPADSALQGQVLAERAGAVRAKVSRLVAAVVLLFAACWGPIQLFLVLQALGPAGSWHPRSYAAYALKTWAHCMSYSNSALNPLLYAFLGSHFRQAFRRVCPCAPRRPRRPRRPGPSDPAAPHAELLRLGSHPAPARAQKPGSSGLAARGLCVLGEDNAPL

For `CC(C)=CCC/C(C)=C/CO`, the Potency result in [1], in [2], in [3], in test [4], in test [5] and in [6] was “inactive” in each case. Also, the Potency result in test [7], in test [8], in [9], in test [10], in [11] and in test [12] was “inactive” in each case. The Potency entry in [13], in test [14] and in test [15] was “inactive” each time.
With `COc1ccccc1OCC(O)CO` (stereo unspecified), the Potency entry in test [1], in [16], in test [2], in test [3], in test [4] and in test [5] was “inactive” each time. Besides, the Potency entry in test [6], in [7], in test [8], in test [9], in [10] and in test [11] was “inactive” throughout. Besides, the Potency entry in test [12], in [13], in test [14] and in [15] was “inactive” each time.
As for `O=C(O)c1ccc(S(=O)(=O)N(Cl)Cl)cc1`, the Potency entry in [1], in test [2], in [3], in [4], in [5] and in test [7] was “inactive” each time. Further, the Potency entry in test [9], in test [17], in test [18], in test [10], in test [11] and in test [12] was “inactive” in each case. The Potency entry in [13], in test [14] and in [15] was “inactive” each time.
Take `C#CC1(O)CC[C@H]2[C@@H]3CCC4=CCCC[C@@H]4[C@H]3CC[C@@]21C` (stereo partly specified): the Potency in test [1] was 27.3 µM (active) and inactive; in [8], 40.8 µM (active) and inactive; in [19] it was 54.9 µM (active) and inactive. In addition, the Potency entry in test [2], in test [3], in [4], in [5], in test [6] and in [7] was “inactive” in each case. For the same compound, the Potency result in [17], in [20], in [18], in [10], in test [11] and in test [12] was “inactive” throughout. For the same compound, the Potency result in test [13], in [14] and in [15] was “inactive” throughout.
Consider `Oc1c(Cl)cc(Cl)cc1Sc1cc(Cl)cc(Cl)c1O`, for which the Potency in test [1] is 13.7 µM (active) and 31.1 µM (active) and 27.3 µM (active); in test [7] it was 20.5 µM (active) and 46.5 µM (active) and inactive; in test [12], 55.4 µM (active) and inactive. Also, the Potency entry in test [2], in test [3], in test [4], in [5], in test [9] and in [11] was “inactive” each time. Besides, the Potency entry in [13], in [14] and in test [15] was “inactive” each time.
Turning to `CC(C)=CCC/C(C)=C\CO`, the Potency entry in test [1], in test [2], in test [3], in [4], in [6] and in test [7] was “inactive” in each case. For the same compound, the Potency result in test [8], in test [9], in test [10], in test [11], in test [12] and in [14] was “inactive” each time. Also, the Potency entry in test [15] is “inactive”.
In the case of `O=c1cc[nH]c(=O)[nH]1`, the Potency result in test [1], in test [16], in [2], in test [3], in test [4] and in test [5] was “inactive” each time. Besides, the Potency result in [6], in test [7], in [8], in [9], in test [17] and in test [19] was “inactive” in each case. Moreover, the Potency result in [20], in test [18], in test [10], in test [11], in [12] and in [14] was “inactive” throughout. The Potency entry in test [15] is “inactive”.
Regarding `CN1C(=O)CC[C@H]1c1cccnc1`, the Potency result in test [1], in test [2], in test [3], in test [4], in test [6] and in [7] was “inactive” throughout. Moreover, the Potency entry in test [8], in [9], in [17], in test [19], in [20] and in test [18] was “inactive” in each case. For the same compound, the Potency result in [10], in [11], in [12], in [13], in test [14] and in test [15] was “inactive” throughout.
